Test results published in PubChem BioAssay (EPA / NIEHS).
Several values for one entry are separate records, joined by “and”; a condition that tells them apart may be missing. Equal entries are not always repeated. More than one record can exist for a structure, and the calls need not agree. Activity calls are given as the source filed them. The calls were made as follows: active = hit-call score of the fitted dose curve at least 0.9, where 1 is the maximum; inactive = score below 0.9.

Assay: BSK_3C_uPAR: BioMAP Diversity Plus: 3C Assay for Urokinase-type plasminogen activator receptor (uPAR) Biomarker Activity (AID 2282998)
Conditions: BioMAP 3C HUVEC, uPAR biomarker ELISA; actives raise or lower the signal
Procedure: BSK_3C is a cell-based, multiplexed-readout assay that uses umbilical vein endothelium, a human vascular primary cell, with measurements taken at 24 hours after chemical dosing in a 96-well plate.BSK_3CAR is an assay component measured in the BSK_3C assay. It measures uPAR antibody related to regulation of gene expression using ELISA technology.Data from the assay component BSK_3CAR was analyzed into 1 assay endpoint. This assay endpoint, BSK_3CAR, was analyzed with bidirectional fitting relative to DMSO as the negative control and baseline of activity. Using a type of binding reporter, gain or loss-of-signal activity can be used to understand changes in the signaling as they relate to the gene PLAUR. Furthermore, this assay endpoint can be referred to as a primary readout, because this assay has produced multiple assay endpoints where this one serves a signaling function. To generalize the intended target to other relatable targets, this assay endpoint is annotated to the cytokine intended target family, where the subfamily is plasmogen activator.
The levels of cell surface (or secreted, indicated by the prefix "s") biomarker endpoints were measured by ELISA. Overt cytotoxicity to cells in confluent adherent cultures (all systems other than the BT system) was assessed by measuring total protein levels using sulforhodamine B (SRB) staining in parallel cultures at the time of biomarker measurements, indicated as SRB endpoints. For proliferation assays for adherent cell types, individual cell types are cultured at sub-confluence and relative cell numbers quantified by SRB staining at time points optimized for each system (48 h: 3C and CASM3C systems; 72 h: BT and HDF3CGF systems; 96 h: SAg system). SRB was performed by staining cells with 0.1% SRB after fixation with 10% TCA and reading wells at 560 nm.Viability and proliferation of PBMC (T cells) was quantified by Alamar Blue reduction for the SAg and BT systems. For PBMC viability (referred to as PBMC Cytotoxicity within the assay endpoint names), cells were plated (75,000/well in a 96-well plate) and then chemical samples added for 1 h before addition of activators, SEB and TSST-1 (20 ng/mL final concentration each). Cells were incubated for 90 h. Then, Alamar Blue (20 uL/well) (Invitrogen, Cat DAL1100) was added for 6 h, and the plates were read with a fluorescence microplate reader at 546/580 nm (excitation/emission). For PBMC proliferation, cells were plated and activated as above but incubated for only 16 h prior to addition of Alamar Blue. Plates were read after 6 h.

Compound	outcome	AC50
CC1=CC=C(C(C)C)CC1	inactive	
CC(CCC(=O)O)(c1ccc(O)cc1)c1ccc(O)cc1	inactive	
c1ccc(Nc2cccc3ccccc23)cc1		27.6 µM (active) and 24.7 µM (active)
Oc1ccc(/C=C/c2cc(O)cc(O)c2)cc1	inactive	
C1CNCCN1	inactive	
C[N+](C)(C)CCCNS(=O)(=O)C(F)(F)C(F)(F)C(F)(F)C(F)(F)C(F)(F)C(F)(F)C(F)(F)C(F)(F)F	inactive	20.7 µM (active)
Nc1ccc(C(=O)O)cc1	inactive	
CCCCCCCO	inactive	
C=CCCCCCCCCC=O	inactive	
Oc1c(Cl)cc(Cl)c(Cl)c1Cl		20 µM (active)
CCCCCC1=CCCC1=O	inactive	
C=CC(=O)OCC(C)OCC(C)OCC(C)OC(=O)C=C (stereo not given)		24.6 µM (active)
CCCCC1C(=O)N(c2ccccc2)N(c2ccccc2)C1=O		10.2 µM (active)
CC1(C)CC(O)CC(C)(C)N1[O]	inactive	
O=C(Cl)c1c(Cl)c(Cl)c(C(=O)Cl)c(Cl)c1Cl	inactive	
CCCCCCCCC(CO)CCCCCC (stereo not given)	inactive	
Oc1ccccc1Cc1ccccc1O	inactive	
O=C1CCCCCCCCCCC1	inactive	
CCOC(=O)C1=NN(c2ccc(Cl)cc2Cl)C(C)(C(=O)OCC)C1 (stereo not given)	inactive	
CCOC(=O)C1=NOC(c2ccccc2)(c2ccccc2)C1	inactive	

Compound	outcome	AC50
CC/C=C\CCOC(=O)c1ccccc1O		31.8 µM (active)
CC=C(C)C(C)=O	inactive	
CCNc1nc(NC(C)(C)C)nc(OC)n1	inactive	
C=CC(=O)NC(C)(C)C	inactive	
CCOC(=O)/C=C\C(=O)OCC	inactive	
COc1ccc(C(=O)/C(Br)=C\C(=O)O)cc1		29.7 µM (active) and 31.7 µM (active)
CCN1CN(CC)CN(CC)C1	inactive	
C=CC(=O)OCCCCCCCC(C)C	inactive	
CCCCCCCCCCCC(C)=O		34.5 µM (active)
O=C(Oc1ccccc1)c1ccccc1C(=O)Oc1ccccc1	inactive	
CC(C)C(=O)OCCc1ccccc1	inactive	
C=CC(=O)OCCCCCCOC(=O)C=C		20 µM (active)
CCCCCCCCCCCC(=O)N(C)CC(=O)O	inactive	
CC(c1cc(C(C)(C)C)cc(C(C)(C)C)c1O)c1cc(C(C)(C)C)cc(C(C)(C)C)c1O	inactive	
Cc1c(O)cccc1O	inactive	
Nc1nc(N)nc(-c2ccccc2)n1	inactive	
Nc1cccc(N)n1	inactive	
CCc1cccc(C)c1N(C(=O)CS(=O)(=O)O)C(C)COC (stereo not given)	inactive	
CCCC(C)C(=O)OCC (stereo not given)	inactive	
